# Source: PubChem BioAssay AID720579 (National Center for Advancing Translational Sciences (NCATS), 2013)
# In all, about 310,000 compounds went through this assay and about 1,900 (0.61%) were called active. Roughly 8% stayed inconclusive and do not appear here. Calls come from the whole dose curve; tested in A549 cells. The sample as a whole holds a higher share of actives than the screen did.
# Experiment: qHTS for Stage-Specific Inhibitors of Vaccinia Orthopoxvirus: mCherry Reporter Primary qHTS; note: nearly all actives have a fitted effect of over 35% in size
# Conditions: Vaccinia virus mCherry reporter infection, fluorescence; series mostly up to 36.5 µM; activity change, negative = inhibition: at the top concentration
# % is set by controls: 0 for no effect and ±100 for the full control effect; potency is the fitted concentration of half-maximal effect.
Structure (SMILES),Potency,"activity change, negative = inhibition",outcome
Cc1ccc(C)c(S(=O)(=O)N2CCN(c3ncnc4sccc34)CC2)c1,7.08 µM (active),–,–
CC(C)(C)S(=O)N1Cc2cc(C(=O)NCCCN3CCOCC3)nc(-c3cccc(-c4cc5ccccc5o4)c3)c2[C@H]1CCO (some centres not stated),–,14.1% (inactive),–
CCc1ccc(C(=O)NNC(=O)C2CCN(c3ncnc4sc(C)c(C)c34)CC2)cc1,–,-18.3% (inactive),–
C(=Nc1ccc(/C=C/c2ccnc3ccccc23)cc1)c1cc2c3c(c1)CCCN3CCC2,–,12% (inactive),–
CCN(CC)C(=O)C(C)N1c2cccc3cccc(c23)S1(=O)=O (configuration not stated),–,–,inactive
CC(NC(=O)CSc1nc2c(cc1C#N)CN(C)CC2)c1ccccc1 (configuration not stated),10 µM (active),–,–
CCOc1ccc(-c2cc(C(=O)N/N=C/c3ccc(O)cc3)c3ccccc3n2)cc1,3.98 µM (active),–,–
CCOC(=O)[C@]12CCCC=C1N(CCC1=CCCCC1)C(=O)[C@H](CC(=O)N1CCSCC1)C2,–,-9.06% (inactive),–
CC(C)NC(=S)NN=C1CCCCCCCCCCC1,–,-5.08% (inactive),–
COc1ccc2[nH]c(C(=O)N3CCN(C)CC3)c(C)c2c1,–,–,inactive
Cc1ccccc1NC(=O)Cc1nc(COC(=O)CNC(=O)c2ccc(Cl)cc2Cl)cs1,–,–,inactive
CCOC(=O)C1CCCN(C(=O)c2cc(-c3cccs3)oc2C)CC1 (configuration not stated),–,49% (inactive),–
CC(C)c1cc(C(=O)NC2CCCCCC2)c2ccccc2n1,–,-3.55% (inactive),–
COc1ccc(C(=O)Oc2cc(/C=N/NS(=O)(=O)c3ccc(C)cc3)ccc2OC)cc1,–,-0.0272% (inactive),–
Cc1ccc(NC(=O)Cn2sc3ccccc3c2=O)cc1,–,–,inactive
CCc1cccc(NC(=O)c2cc(-c3ccccc3)n[nH]2)c1,–,-7.89% (inactive),–
Cc1cccc(-n2c(C)cc(/C=N/NC(N)=S)c2C)c1,–,-5.12% (inactive),–
C/C(=N\NC(=O)c1ccccc1F)c1ccccn1,2 µM (active),–,–
COC(=O)CC1C(C)(C)C(OC(C)=O)C2CC3=C4CC(=O)OC(c5ccoc5)[C@]4(C)CCC3[C@@]1(C)C2=O (some centres not stated),–,–,inactive
COc1cc(OC)c(OC)cc1/C=C1\C=Cc2ccccc21,–,-21.7% (inactive),–
CCOC(=O)[C@]12CCCC=C1N(Cc1ccc3c(c1)OCO3)C(=O)[C@H](CC(=O)N1CCN(C(=O)c3ccco3)CC1)C2,–,17.3% (inactive),–
CN1CCN(c2ccc(NC(=O)c3ccccc3)cc2)CC1,–,-13.3% (inactive),–
Nc1ccc(/C=C/c2ccnc3ccccc23)c([N+](=O)[O-])c1,–,24.2% (inactive),–
COc1ccc(CN2CCOC2=O)cc1OC,–,–,inactive
CN1CCc2nc(SC(C(=O)O)c3ccccc3)c(C#N)c(-c3cccs3)c2C1 (configuration not stated),–,-13.5% (inactive),–

Structure (SMILES),Potency,"activity change, negative = inhibition",outcome
Cc1c(CCO)sc[n+]1CC(=O)c1ccc2ccccc2c1,–,39.9% (inactive),–
Fc1ccc(/C=N/Nc2nc(-c3cccnc3)nc3ccccc23)cc1,–,–,inactive [at 7.34 µM]
CC1(C(=O)NCC2CCOCC2)Cc2c(-c3cccc(C(N)=O)c3)ccnc2O1 (configuration not stated),–,5.59% (inactive),–
CC(C)c1cccc(-c2csc(C(O)c3ccccc3)n2)c1 (configuration not stated),–,–,inactive
Cc1ccc(S(=O)(=O)N2CCC(C(=O)Nc3cc(C)ccc3C)CC2)cc1,–,-25.2% (inactive),–
Cc1[nH]c2ccccc2c1C(=O)c1cc([C@H](NC(=O)OC(C)(C)C)C(C)C)sc1N,–,-10.6% (inactive),–
CC(C)(C)Nc1nc(-c2ccccn2)nc2ccccc12,–,-28.3% (inactive),–
COc1c(Cl)cc(Cl)cc1C(=O)Nc1cccc2cccnc12,–,-4.07% (inactive),–
CN1CC[C@H](c2c(O)cc(O)c3c(=O)cc(-c4ccccc4Cl)oc23)[C@H](O)C1,0.316 µM (active),–,–
CSc1nc(-c2ccccc2)nc(C(Cl)Cl)n1,12.6 µM (active),–,–
N#CCc1ccc(OC(=O)c2cccnc2)cc1,–,–,inactive
CN1OC[C@@H]2CN(C(=O)c3ccc(-c4ccccc4)cc3)[C@H](c3ccc(-c4cccc(F)c4)cc3)C[C@@H]21,–,-2.21% (inactive),–
O=C(CCCCCNC(=O)c1ccccc1)N/N=C/c1ccccc1,–,-8.18% (inactive),–
Oc1ccc(/C=N/Nc2ccc(C(F)(F)F)cn2)cc1O,10 µM (active),–,–
COc1cccc(CNc2nc(NCc3cccs3)nc3ccsc23)c1,–,–,inactive
C=C1C=C(C(F)F)n2ncc(C(=O)NCCc3ccccc3OC)c2N1,–,-8.11% (inactive),–
CCOC(=O)C1=CCC(c2ccc(F)cc2)N(S(=O)(=O)c2ccc(C)cc2)C1 (configuration not stated),–,18.9% (inactive),–
Cc1cc2ccccn2c1C(=O)c1cccc(F)c1,–,–,inactive
Cc1cc(C)nc(N/N=C/c2c(C)oc3ccccc23)n1,–,-27.7% (inactive),–
Cc1cc2nc(-c3ccc(Cl)cc3)c(Cc3cccc(F)c3)n2c(C)c1Br,–,24.4% (inactive),–
COC(=O)[C@]12CCCCC=C1N(Cc1ccc(Cl)cc1Cl)C(=O)[C@H](CC(=O)NCc1cccc3ccccc13)C2,–,–,inactive
CN(C)CCNC(=O)Nc1cccc(Cl)c1Cl,–,-4.83% (inactive),–
COc1ccc(C(C#N)=C2C=CC(=NO)c3ccccc32)cc1,–,-7.3% (inactive),–
CSCCC(C(=O)NC(C)(C)C)n1c(-c2ccccc2)nc2ccccc21 (configuration not stated),–,5.73% (inactive),–
CCc1oc(-c2ccc(OC)cc2)c(C(=O)OCCCCCO)c1C(C)OCCO (configuration not stated),–,–,inactive

Structure (SMILES),Potency,"activity change, negative = inhibition",outcome
Cc1ccc(Nc2nc(CSc3nnc(-c4ccncc4)n3-c3ccccc3C)cs2)cc1,10 µM (active),–,–
O=C(Oc1ccc(Br)cc1)c1cccnc1,–,–,inactive
COc1cccc(-c2cnc3c(NC(C)=O)cc(-c4cccc(NC(C)=O)c4)cn23)c1,–,–,inactive
Cc1cc2c(cc1C)N1C(=O)c3cc4ccccc4cc3NC(=O)C1C(=O)N2 (configuration not stated),–,11.5% (inactive),–
COc1ccc(/C=C/C(=O)c2ccc(NS(=O)(=O)c3ccc(C)cc3)cc2)cc1O,12.6 µM (active),–,–
Clc1ccc2nc(-c3ccccc3)nc(C(Cl)Cl)c2c1,–,-15.5% (inactive),–
CCCCC(CCCC)c1ccc(C=Nc2ccc(/C=C/c3ccnc4ccccc34)cc2)cc1,–,-8.04% (inactive),–
N#Cc1ccc(C(C(=O)NCc2ccccc2)n2c(=O)c(-c3ccco3)nc3ccccc32)cc1 (configuration not stated),–,3.83% (inactive),–
C/C(=N\NC(=O)Cc1ccc(F)cc1)c1ccc(F)cc1,–,-19.4% (inactive),–
CC(C)=CCc1ccc(O)c(=O)cc1C(C)C,3.16 µM (active),–,–
COc1ccc(/C=N/Nc2nc3ccccc3c(=O)[nH]2)cc1,–,–,inactive
C#CCNc1ccc(C(=O)OCC)cc1,–,-9.77% (inactive),–
O=C(CCN1C(=O)/C(=C/c2cccs2)SC1=S)NNC(=O)c1cccc(O)c1,–,-8.34% (inactive),–
O=C1NC(Cc2ccccc2)c2nc3ccc(Br)cc3c(=O)n2-c2cc3ccccc3cc21 (configuration not stated),–,–,inactive
COc1ccc2sc(-c3ccc(N(C)C)cc3)c(C#CCO)c2c1,12.6 µM (active),–,–
CN(C)CCNC(=O)c1ccc(-c2cn3c(-c4ccc(Oc5ccccc5)cc4)cnc3cn2)cc1,–,-5.42% (inactive),–
CCCCN(C(C)=O)c1ccc2c(c1)C1CC2CCN1Cc1ccccc1 (configuration not stated),–,–,inactive
C#CCSc1nnc(-c2sc3ccccc3c2Cl)o1,11.2 µM (active),–,–
CC1(C)OC(=O)C2=C(C[C@@H](C3CCCCC3)O[C@@H]2c2ccc(Cl)cc2)O1,–,4.01% (inactive),–
CC(C)(C)c1cc(C(=O)N/N=C/c2ccc([N+](=O)[O-])s2)n[nH]1,11.2 µM (active),–,–
CCCc1nc2c3ccccc3ccn2c1Cc1ccccc1C(F)(F)F,–,–,inactive
Cc1ccc(S(=O)(=O)N(CCc2ccccc2)c2ccc3c(c2)C2CC3CCN2C(=O)OCc2ccccc2)cc1 (configuration not stated),–,-6.6% (inactive),–
COc1ccc(NS(=O)(=O)c2ccc(N3CCOCC3)c(NC(=O)c3ccccc3Br)c2)cc1,–,-12.5% (inactive),–
O=C(CCCN1C(=O)/C(=C/c2ccco2)SC1=S)Nc1ccccc1,–,-12.4% (inactive),–
COCC1CCCCN1C(=O)c1cc(COc2ccc(C)c(C)c2)on1 (configuration not stated),–,-3.71% (inactive),–

Structure (SMILES),Potency,"activity change, negative = inhibition",outcome
COc1ccccc1Oc1nc(-c2cccnc2)nc2ccccc12,–,–,inactive
O=C(COc1ccccc1C(=O)Nc1ccccc1)Nc1cccc(F)c1,–,-27.2% (inactive),–
CCOC(=O)[C@]12CCC=C1N(CCC1=CCCCC1)C(=O)[C@H](CC(=O)NCc1ccc(C)o1)C2,–,-14.5% (inactive),–
Cc1ccccc1-c1nc(NC(C)C)nc2cc(-c3ccccc3)sc12,–,–,inactive
Cc1ccc(S(=O)(=O)N2C[C@H]3n4c(=O)ccc(=O)n4C[C@H](OC(=O)NC4CCCC4)[C@@]3(O)C2)cc1,–,-13.2% (inactive),–
COC1CC(OC2CC[C@@]3(C=O)C4CC[C@]5(C)C(C6=CC(=O)OC6)CC[C@@]5(O)C4CC[C@]3(O)C2)OC(C)C1O (some centres not stated),2.51 µM (active),–,–
CN(C)S(=O)(=O)c1cccc(NC(=O)Cc2ccsc2)c1,12.6 µM (active),–,–
CCCC[C@@H]1CN=C(N)N1CCc1cc(C(F)(F)F)cc(C(F)(F)F)c1,11.2 µM (active),–,–
CC(=O)N1CCc2c(sc(NC(=O)CCS(=O)(=O)c3ccc(C)cc3)c2C(N)=O)C1,–,-21.1% (inactive),–
CC(=O)c1ccc(Nc2nc(C(N)c3ccccc3Cl)cs2)cc1 (configuration not stated),–,-16.5% (inactive),–
O=C(Nc1ccccc1Cl)O/N=C(/c1ccccc1)c1ccccn1,–,-20.6% (inactive),–
CC(C)=CCc1c(O)c(CC=C(C)C)c2occ(-c3ccc(O)cc3)c(=O)c2c1O,–,-20.4% (inactive),–
OC[C@@H]1CN(Cc2ccncc2)C[C@H](n2cnc3c(N4CCN(c5ccccc5)CC4)ncnc32)O1,11.2 µM (active),–,–
COc1cccc(-c2cc3nc(NCc4ccccc4OC)n(C)c(=O)c3s2)c1,–,-20.6% (inactive),–
Cc1cc(Cl)ccc1-c1nc(NCCN(C)C)nc2ccsc12,–,11.6% (inactive),–
CCCOc1ccc(F)cc1-c1cc(C(=O)NCc2ccc(F)cc2)[nH]n1,–,-8.69% (inactive),–
CCCNC(=O)C1(C)CCN1C(=O)Cc1ccc(-c2ccccc2)cc1 (configuration not stated),–,-12% (inactive),–
COc1ccc(Cn2c(=O)[nH]c3cc(C(=O)N4CCN(C(=O)c5ccco5)CC4)ccc3c2=O)cc1,–,–,inactive
CC1C(C)N(C(=O)CCl)c2ccccc2N1C(=O)CCl (configuration not stated),8.91 µM (active),–,–
O=C1C(Sc2cccc(F)c2)=C[C@@]2(O)CC[C@@H](O)[C@]1(Sc1cccc(F)c1)[C@H]2O,–,-11.8% (inactive),–
COC(=O)Cc1ccc(Oc2ncc(C(F)(F)F)cc2Cl)cc1,–,–,inactive
O=C(c1ccc(C(F)(F)F)cc1)N1CCC(=O)N([C@H](COCc2ccccc2)Cc2ccccc2)CC1,–,3.14% (inactive),–
